Inconclusive results are not listed. A number with no mark means an inactive call. Active and inactive are the calls of the source. Calls follow the shape of the dose curve; as a rule, active = well fitted inhibition curve with a large enough effect; inconclusive = small, poorly fitted or top-dose-only effect; inactive = no such curve, though single readings can be large or run the other way.
The molecules below were run on Zika virus NS2B-NS3 protease (unlinked) (assay: Optimization of GU AMC qHTS for Zika virus inhibitors: Unlinked NS2B-NS3 protease assay (AID 1347151; also: nearly all actives have a fitted effect of over 80% in size;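 as to activity change, negative = inhibition: 0% = no-inhibitor control and -100% = no-enzyme control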)). Settings: recombinant ZIKV NS2B-NS3 protease, fluorogenic AMC substrate; series mostly up to 52.5 µM; activity change, negative = inhibition: at the top concentration.
In short: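 Noncovalent complex of NS2B hydrophilic domain and NS3 protease domain, 25 nM final, in 10 mM Tris-HCl pH 8.0, 0.01% Tween 20. AMC fluorescence change over 15 min at room temperature was fitted to a 4-parameter Hill equation.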
Potency is read from the fitted curve at half-maximal effect.

Compound	activity change, negative = inhibition [%]	Potency
COCC(=O)O[C@]1(CCN(C)CCCc2nc3ccccc3[nH]2)CCc2cc(F)ccc2[C@@H]1C(C)C	27.2	–
CCO/C([O-])=N/c1c[n+](N2CCOCC2)no1	-0.0696	–
Fc1ccc(C(c2ccc(F)cc2)N2CCN(C/C=C/c3ccccc3)CC2)cc1	3.18	–
C[N+](C)(C)CCOC(=O)CCC(=O)OCC[N+](C)(C)C	5.59	–
CCn1cc(C(=O)O)c(=O)c2cc3c(cc21)OCO3	–	23.8 µM (active)
Cc1scc2c1N(C(=O)CN1CCN(C)CC1)c1ccccc1NC2=O	-4.13	–
Cc1ccc(S(=O)(=O)NC(=O)NN2CCCCCC2)cc1	-1.91	–
CSc1ccc(C(=O)c2[nH]c(=O)[nH]c2C)cc1	-5.31	–
CCCCNc1ccc(C(=O)OCCN(C)C)cc1	-5.4	–
CC(C)NCC(O)c1cc(O)cc(O)c1 (stereo not drawn)	-2.36	–
CCCCNc1c(C(=O)OCC)c(C)nc2c1cnn2CC	-13.2	–
COc1ccc(CN(CCN(C)C)c2ccccn2)cc1	1.95	–
O=C(O)CN(CCOCCOCCN(CC(=O)O)CC(=O)O)CC(=O)O	7.02	–
CCc1cccc(N(C)C(N)=Nc2cccc3ccccc23)c1	2.71	–
Cc1ccc(=O)n(-c2ccccc2)c1	–	26.7 µM (active)
OCCN1CCN(CCCN2c3ccccc3C=Cc3ccccc32)CC1	-0.827	–
CNCCCN1c2ccccc2CCc2ccccc21	14.7	–

Compound	activity change, negative = inhibition [%]	Potency
CCc1c(C)[nH]c2c1C(=O)C(CN1CCOCC1)CC2 (stereo not drawn)	0.818	–
Cc1cccc(C)c1NC(=O)C(C)N (stereo not drawn)	-0.607	–
CN(C)C/C=C(/c1ccc(Br)cc1)c1cccnc1	-7.66	–
COc1ccc2c(c1OC)C(=O)O[C@@H]2[C@H]1c2c(cc3c(c2OC)OCO3)CCN1C	7.47	–
C[N+](C)(C)CCCCCCCCCC[N+](C)(C)C	337	–
CCN(CC)CCCN(c1ccccc1)C1Cc2ccccc2C1	6.57	–
O=C1CC2(CCCC2)CC(=O)N1CCCCN1CCN(c2ncccn2)CC1	-5.52	–
CCNC(=O)N1CCN(CCCC(c2ccc(F)cc2)c2ccc(F)cc2)CC1	8.92	–
CC(=O)[C@]1(O)Cc2c(O)c3c(c(O)c2[C@@H](O[C@H]2C[C@H](N)[C@H](O)[C@H](C)O2)C1)C(=O)c1ccccc1C3=O	23.9	–
c1cnc(N2CCN(Cc3ccc4c(c3)OCO4)CC2)nc1	0.281	–
CCN(CC)CCOCCOC(=O)C1(c2ccccc2)CCCC1	4.65	–
C#CCN(C)CCCOc1ccc(Cl)cc1Cl	1.41	–
CN(C)CCCN1c2ccccc2Sc2ccc(C(F)(F)F)cc21	10.8	–
COC(=O)[C@@H](N)Cc1ccc(O)c(O)c1	65.5	–
CN1CCN(CC(=O)N2c3ccccc3C(=O)Nc3cccnc32)CC1	1.67	–
OCCN1CCN(CC/C=C2/c3ccccc3Sc3ccc(C(F)(F)F)cc32)CC1	8.39	–

— PubChem BioAssay (NCATS)
